aSyn UTR act – Activators via SNCA 5'UTR binding, MLPCN. AID 1814, 2009. 300,000 tested, 7.1% active. activity score, % (tested at 7.5 µM), hits read low. alpha-synuclein 5'UTR reporter, activators screen; in the data active = activity score below about -60%
A number is an active result; . = inactive. A selection follows.

SMILES	aSyn UTR act
Cc1occc1C(=O)N/N=C/c1ccc(Br)s1	-149
CCN(CC)CCCNC(=O)c1cc2c(=O)n(CC)c3ccccc3c2s1	-107
COc1ccc(NC(=O)COc2ccc(/C=N/n3c(C)nnc3C)cc2OC)cc1	-91
CCCC1CCc2c(sc(NC(=O)c3cccs3)c2C(N)=O)C1 (stereo not drawn)	-99
O=C(CNC(=S)NC(=O)c1cccs1)c1ccccc1	-74
CC(=O)NC(c1ccc(C(C)C)cc1)c1ccc2cccnc2c1O (stereo not drawn)	.
COc1ccc(/C(N)=N/OC(=O)CSc2ccccc2)cc1OC	-125
Cc1ccc(-c2nc3cc(C)ccc3o2)cc1	.
O=C(Nc1ccc2oc(-c3ccncc3)nc2c1)c1cccs1	-114
C(=N\Nc1nc2ccccc2s1)/c1ccc2c(c1)OCO2	-190
CC(C)CCNC(=O)/C=C/c1ccc(Br)cc1	-64.1
O=C(CN1C(=O)c2ccccc2S1(=O)=O)c1ccc2c(c1)OCCO2	.
COc1ccc(/C(C)=N/Nc2ccc(F)cc2F)c(O)c1	-97
Cc1nc2ccc(NC(=O)NCCO)cc2s1	-63.9
CNS(=O)(=O)c1ccc(NC(=O)Nc2cccc(F)c2)cc1	-89.1
O=C(N/N=C/c1cc([N+](=O)[O-])ccc1O)c1ccc(COc2ccc3c(c2)CCC3)o1	.
COc1ccc(OCC(=O)c2c[nH]c3ccccc23)cc1	-90
Cc1cc(NCCN2CCOCC2)c2ccc3ccccc3c2n1	-132
Cc1cc(C)c(C)c(N=Nc2nc3ccccc3n2C)c1C	-74.8
CCCCCC(=O)N/N=C(\C)c1ccc(N2CCCCC2)cc1	-65.0
CCOC(=O)c1nc(N/N=C/c2ccccc2)sc1Br	-82.4
COc1ccc2nc(NC(=O)Nc3ccccc3OC)sc2c1	-89
CCCc1ccc2oc(C(=O)N3CCC[C@H]3CO)c(C)c2c1	-200
COc1cc(OC)c(NC2=CC(=O)C(=O)c3ccccc32)cc1Cl	.
Oc1oc(-c2ccc(Br)cc2)nc1/C=N/c1ccccn1	-81
SMILES	aSyn UTR act
Cc1nc2ccc(NC(=O)c3ccc(Br)o3)cc2s1	-186
O=c1c(-c2nc3ccccc3s2)cccn1Cc1ccccc1	-87
CCC(C)c1ccc(NC(=O)Nc2cnccn2)cc1 (stereo not drawn)	-188
Cc1ccc(Cn2cccc(-c3nc4ccccc4s3)c2=O)cc1	-194
Cc1ccc(C(=O)c2cc([N+](=O)[O-])ccc2N2CCN(C)CC2)cc1	.
Cc1c(C(=O)OCC(C)C)[nH]c2c1C(=O)CC(c1ccco1)C2 (stereo not drawn)	.
Cc1ccc(-c2nc(NCCN3CCOCC3)c3ccccc3n2)cc1	-138
O=C(CNS(=O)(=O)c1ccccc1)OCC(=O)c1ccc(OC(=O)c2ccccc2)cc1	-66.7
Cc1cc(NC(=O)CC#N)n(-c2nc3ccccc3[nH]2)n1	-71
N#Cc1cn(-c2ccccc2)nc1-c1cc2ccccc2oc1=O	-63
C/C(=N\Nc1nnc2c3ccccc3n(C)c2n1)c1ccc(C)o1	-85
CCCCc1ccc(NC(=O)C2CCCO2)cc1 (stereo not drawn)	-97
O=C(/C=C/c1cccc(Cl)c1)NCCc1ccccc1	-67
Cc1csc(N/N=C/c2ccccc2F)n1	-200
C/C(=N\N1C(=O)c2ccccc2NC1c1ccco1)c1ccccc1O (stereo not drawn)	.
CCCCCCCn1c(NC(=O)CC)nc2ccccc21	.
COc1cccc(-c2noc(-c3cccs3)n2)c1	-75
CCC(=O)NC(c1ccc(OC)c(OC)c1)c1cc(Cl)c2cccnc2c1O (stereo not drawn)	.
COc1ccc(-c2noc(Cc3ccccc3OC)n2)cc1	-64.3
Cc1ccc(-c2csc(NC(=S)NC(=O)c3cccs3)n2)cc1	-77.3
c1ccc(-c2noc(COc3ccc4c(c3)OCO4)n2)cc1	-192
Cc1cccc(NC(=O)c2cc3c(s2)-c2c(C)cccc2OC3)n1	-143.5
COc1cc2ccccc2cc1C(=O)Nc1nccs1	-256
O=c1[nH]c2ccccc2nc1/C=C/c1ccc(Cl)cc1	-227.2
COc1ccc(-c2noc(CSc3nnc(CCc4ccccc4)n3-c3ccccc3)n2)cc1OC	.
SMILES	aSyn UTR act
Cc1cc(SCC(=O)c2ccccc2)nc(C)n1	-115
COc1cc(/C=C/C(=O)CC(=O)/C=C/c2ccc(O)c(OC)c2)ccc1O	-84.7
Cc1ccc(C(=O)Nc2ccc(N3CCN(C)CC3)cc2)cc1	-88
O=C(CSc1nnc(-c2ccccc2F)o1)N1CCCC1	-76.2
Cc1ccc(Cl)c(OCC(=O)Nc2sc(C)c(C)c2C#N)c1	-68
O=C(CN1CC(=O)Oc2ccccc21)NCc1ccco1	-97
CCOc1ccc(S(=O)(=O)N2c3ccccc3CC2C)cc1 (stereo not drawn)	.
CC1CCC/C(=C\Nc2ccc(C(=O)O)cc2)C1=O (stereo not drawn)	-121
O=C(CSc1nc2ccccc2s1)N/N=C/c1ccccc1C(=O)O	-90.3
O=C(/C=C/Nc1ccc(F)c(Cl)c1)c1ccco1	-147.8
COc1ccccc1N=C1NC(=O)/C(=C/c2ccc(N(C)C)cc2)S1	-194
CCCN(C(=O)c1ccco1)c1nnc(-c2ccccc2C)s1	-89
O=C(/C=C/c1ccc(Cl)cc1Cl)NC(=S)Nc1ccccn1	-223.9
CCN(CC)S(=O)(=O)c1ccc(Nc2nc3ccccc3n3nnnc23)cc1	-86.6
Cc1cccn2c(=O)c(C=Nc3ccc(Cl)cc3)c(NCCO)nc12	-91
CCc1cc2c(=O)c(-c3nc4ccccc4n3C)c(COCC(=O)O)oc2cc1O	-81
O=C(c1ccccc1Oc1nnnn1-c1ccccc1)N1CCOCC1	-77
O=C(CSc1ccc(-c2ccco2)nn1)c1ccccc1	-88
COc1ccc(CN=C2Nc3ccccc3CS2)cc1	-85
O=C(/C=C/c1ccco1)Nc1nc(-c2ccccc2)cs1	-250
O=C(Nc1cnc2ccccc2c1)c1cccc(-n2cnnn2)c1	-89.3
O=C(O)c1ccc(-c2nnc(-c3cccc(Br)c3)o2)cc1	-201.9
O=C(N/N=C/c1ccccn1)c1c[nH]c2ccccc12	-79
CCn1c(SCC(=O)Nc2ccc(C(C)=O)cc2)nc2nc3c(cc2c1=O)COC(C)(C)C3	-83
CCCN(CCC)CCNC(=O)c1cc2c(-c3ccccc3F)nn(C)c2s1	-62
SMILES	aSyn UTR act
COc1cc(C(=O)Nc2nc3ccccc3s2)ccc1OCc1c(C)noc1C	-110.4
COc1ccc(OC)c(C(=O)Nc2ccc3[nH]ccc3c2)c1	-112.1
Cc1ccccc1C(=O)N1CCc2cc(-c3csc(NC(=O)CN4CCCC4)n3)ccc21	-99
Cc1ccc(-c2cc(N)nc(-c3ccccc3)c2)cc1	-86.9
CCOc1ccc(-n2c(C)cc(C(=O)CCl)c2C)cc1	.
Cc1ccc(CSc2nccc(-c3c(C)nc4ccccn34)n2)cc1	-70
COc1cccc(NC(=O)Nc2ccccc2SC)c1	-72
O=c1oc2ccccc2c(Nc2ccc3ccccc3c2)c1[N+](=O)[O-]	-94
CC1CCC/C(=C\Nc2ccc3c(c2)OCO3)C1=O (stereo not drawn)	-119
O=c1n(-c2ccc(Br)cc2)cnn1-c1ncccc1[N+](=O)[O-]	-101
COc1ccc(C(=O)N/N=C/C(=O)c2ccccc2)cc1	-133
CCN(CC)c1ccc(NC(=S)Nc2ccc(F)cc2)cc1	-91
Cc1cc2nc3ccc(=[N+](C)C)cc-3sc2cc1N	.
CC(C)Oc1ccc(C(=O)Nc2ccc(NC(=O)c3ccco3)c(Cl)c2)cc1	-106
O=C1N=C(N2CCOCC2)SC1=C1CCCCC1	-85
O=C(OCc1nc2ccccc2s1)c1ccco1	-96.6
O=C(/C=C/Nc1ccc(Oc2ccccc2Cl)cc1)c1ccco1	-184
C/C(=N\Nc1cccc2cccnc12)c1ccc[nH]1	-123

Compound activity: PubChem BioAssay, Broad Institute
